“And” between values parts separate entries of the source, which are not always exact repeats. Equal entries are not always repeated. A structure can be active in one record and inactive in another. The source made the active and inactive calls. The calls were made as follows: active = hit-call score of the fitted dose curve at least 0.9, where 1 is the maximum; inactive = score below 0.9.
assay: ATG_TAL_CIS: Attagene CIS-FACTORIAL HepG2 Assay for human TAL Basal Promoter (AID 2282966); conditions: HepG2 Attagene cis-factorial TAL promoter reporter; actives raise or lower the signal
Procedure: ATG_CIS is a cell-based, multiplexed-readout assay that uses HepG2, a human liver cell line, with measurements taken at 24 hours after chemical dosing in a 24-well plate.ATG_TAL_CIS is one of 52 assay component(s) measured or calculated from the ATG_CIS assay. It is designed to make measurements of mRNA induction, a form of inducible reporter, as detected with fluorescence intensity signals by Reverse transcription polymerase chain reaction (RT-PCR) and Capillary electrophoresis technology.Data from the assay component ATG_TAL_CIS was analyzed into 1 assay endpoint. This assay endpoint, ATG_TAL_CIS, was analyzed with bidirectional fitting relative to DMSO as the negative control and baseline of activity. Using a type of inducible reporter, measures of mRNA for gain or loss-of-signal activity can be used to understand the background control at the transcription factor-level as they relate to the gene . Furthermore, this assay endpoint can be referred to as a secondary readout, because this assay has produced multiple assay endpoints where this one serves a background control function. To generalize the intended target to other relatable targets, this assay endpoint is annotated to the background measurement intended target family, where the subfamily is internal marker.
Human liver HepG2 cells are transiently transfected with multiple reporter transcription units (MRTUs) in 6-well plates using FuGene 6 reagent (Roche; 3 ml FuGene/1 mg DNA). The MRTU constructs are regulated by a cis-regulating element (promoter). […] A major difference between the CIS and TRANS system is that in CIS activities of endogenous TFs are measured, whereas the TRANS assay evaluates changes in activities of exogenous, chimeric NR-Gal4 proteins. […] At the end of 24 hour incubation, total RNA was isolated using TriZol reagent (Invitrogen). The isolated RNA is then reverse-transcribed using oligo(dT) primer and Mo-MLV reverse transcriptase (Invitrogen) with DNAse I (Ambion) treatment for 30 min. The one-tenth of the produced cDNA was amplified by PCR using Taq DNA polymerase (Invitrogen) and two reporter sequence-specific primers. The PCR products were fluorescently labeled by primer extension with 6-arboxyfluorescein (6-FAM) 5'-labeled reporter sequence-specific primer (2 min at 95 C, 20 s at 68 C and 10 min at 72 C) and these products were digested with 5U of HpaI (New England Biolabs) for 2h at 37 C. The fragments were purified using Qiaquick PCR columns (Qiagen), analyzed on an ABI 3130xL genetic analyzer (Applied Biosystems) with peak positions identified by using a set of X-rhodamine (ROX)-labeled MapMarker1000 molecular weight standards (BioVentures). The raw capillary electrophoresis data was processed using Attagraph software (Attagene).

SMILES	outcome	AC50
CCCCCCCCCCCCOCCOS(=O)(=O)O	inactive	–
C[N+](C)(C)CCO	inactive	–
O=c1cc[nH]cc1	inactive	–
CCCCCCCCCCCCOC(C)=O	inactive	–
CCCCCCCCCCCCS	inactive	–
Nc1ccc(O)c(N)c1	inactive	–
O=C(OCc1ccccc1)c1ccccc1O	inactive	–
C=CC(C)(CCC=C(C)C)OC(=O)CC (stereo not given)	inactive	–
CC(C)=CC(=O)O	inactive	–
Cc1cccc(C)c1	inactive	–
CC(C)OB(OC(C)C)OC(C)C	inactive	–
C/C=C(\C)C(=O)OC/C=C(\C)CCC=C(C)C	inactive	–
CC(=O)OCC=C(C)CCC=C(C)CCC=C(C)C	–	100 µM (active)
CCCc1ccc(O)cc1	inactive	–
O=C(C=Cc1ccccc1)OCCCc1ccccc1	inactive	–
CCCCCCCC1CCCC1=O (stereo not given)	inactive	–
COc1ccc(OC)cc1	inactive	–
CCOC(=O)CC1(C)OCC(C)O1 (stereo not given)	inactive	–
CC(CO)(CO)[N+](=O)[O-]	inactive	–

SMILES	outcome	AC50
CC/C=C\CCOC(C)OCC (stereo not given)	inactive	–
O=C(O)c1ccc(C(=O)O)c(C(=O)O)c1	inactive	–
NC(=O)c1c(Cl)cccc1Cl	inactive	–
CC(=O)CC(=O)N(C)C	inactive	–
O=Cc1ccccc1O	inactive	–
NC(=O)NC(N)=O	inactive	–
O=C(c1ccc(OCCN2CCCCC2)cc1)c1c(-c2ccc(O)cc2)sc2cc(O)ccc12	inactive	20.4 µM (active) and 11.1 µM (active)
CCCCOCCOCCOCCO	inactive	–
Nc1cc([N+](=O)[O-])ccc1C(=O)O	inactive	–
COc1ccc(C(C)=O)cc1	inactive	–
CCC=C(C)C=O	inactive	–
CC(O)CNCC(C)O (stereo not given)	inactive	–
C=C(C)CCCC(C)CCO (stereo not given)	inactive	–
C#C[C@]1(O)CC[C@H]2[C@@H]3CCc4cc(O)ccc4[C@H]3CC[C@@]21C	inactive	152 µM (active) and 78.2 µM (active)
CCCCCC#CC(=O)OC	inactive	–
O=C1CCC(=O)N1	inactive	–
C=CCOCC(O)CO (stereo not given)	inactive	–
C=C(C)C(=O)OCCN(C)C	inactive	–
NC(N)=S	inactive	–
